According to PubChem BioAssay (NCI):
About 83,000 compounds went through this panel and 20% of them were active in at least one assay; those are over-represented in the sample as a whole.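 Cell lines were cultured in 96-well plates, exposed to a single compound concentration, and assessed for percent growth 48 hours later.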 Unmarked numbers belong to inactive results. Activity calls are given as the source filed them. The calls were made as follows: active = growth percent below 10; inactive = the rest.

Tested on: HL-60(TB) leukemia
Experiment: NCI-60 one-dose screen, 48 h (100 = growth as untreated, 0 = no growth, -100 = all killed)
Conditions: 10 µM unless noted

| SMILES | growth |
| --- | --- |
| CCN(CC)c1ccc(C(=O)c2ccccc2)cc1 | 87.4% |
| CC[C@H](Nc1nc(N)nc(C)c1C#N)c1nc2cccc(NCc3ccc(C(=O)NO)cc3)c2c(=O)n1-c1ccccc1 | 2.45% (active) |
| CCOc1nc(-c2ccccc2)cc2c(O)c(-c3nnco3)[nH]c(=O)c12 | 34.6% |
| COc1cc(CNS(=O)(=O)c2ccc(C)cc2)ccc1OCc1cn(-c2ccc(F)cc2)nn1 | 114% |
| CCCc1nc2ccccn2c1Nc1ccc(C(=O)NO)cc1 | 111% |
| COc1cccc(/C=N/C(=S)NC2(C)C3CCC(C3)C2(C)C)c1O (stereo unspecified) | 75.5% |
| CC(=O)/C(=C/c1ccccc1)C(=O)CC(C)C | 38.8% |
| CCN(CC)CCOc1ccccc1C | 101% |
| COc1ccc(-n2nc3c(c2-c2ccc(OC)c(OC)c2)-c2oncc2CC3)cc1 | 88.4% |
| CCCc1cc2c(=O)c(C(=O)OC)c[nH]c2cc1N(CC)CC | 91.6% |
| NC(C(=O)O)c1ccc([N+](=O)[O-])cc1 (stereo unspecified) | 95.8% |
| NC(=S)N/N=C/c1ccc(Cl)cc1 | 103% |
| O=C1/C(=C/c2ccccc2)CN(C(=O)c2cccnc2)C/C1=C\c1ccccc1 | -8.8% (active) |
| O=C(CCn1cnc2c(cc(-c3ccccc3)n2-c2ccccc2)c1=O)Nc1ccc(F)cc1 | 86.6% |
| CN(C)c1ccc(/C=C(\C#N)c2nc3ccccc3c(=O)[nH]2)cc1 | 108% |
| C=CCn1c(C)nc2cc(Nc3nc(Cl)nc4ccccc34)ccc21 | 84.1% |
